According to the supplement of paper PMC6522484:
Values joined by “and” are separate entries in the source; they are usually repeats but may differ in a detail not shown here. Identical values can stand only once. ± gives the standard deviation of the averaged measurements.

Columns and labels:
DLD1 [1] = experiment: cell viability (CellTiter-Glo) relative to plate median (fraction of plate median); higher = more viable cells; conditions: 10 µM, treatment time 24 h
In short: (§1)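 Colorectal cancer cells expressing a stably transduced lentiviral TCF/Wnt firefly luciferase reporter were treated in 384-well plates with kinase inhibitor library compounds at a final 10 µM for 24 h. Firefly luciferase or CellTiterGlo luminescence was then read on parallel plates. Well signals were normalised to the plate median (webcellHTS2, additive, no log transformation) and averaged over two independent replicates.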

HCT116 [2] = experiment: as above; conditions: 10 µM; treatment time 24 h; reporter: TCF4/Wnt
In short: as §1

SW480 [3] = experiment: as above; conditions: 10 µM; treatment time 24 h; reporter: 7TFP
In short: as §1

DLD1 [4] = experiment: TCF/Wnt firefly luciferase reporter signal relative to plate median (fraction of plate median); higher = higher Wnt reporter signal; conditions: 10 µM, treatment time 24 h
In short: as §1

HCT116 [5] = experiment: as above; conditions: 10 µM; treatment time 24 h; reporter: TCF4/Wnt
In short: as §1

SW480 [6] = experiment: as above; conditions: 10 µM; treatment time 24 h; reporter: 7TFP
In short: as §1

Structure (SMILES) | cell viability (DLD1 [1]; reporter: 7TFP) | cell viability (DLD1 [1]; reporter: TCF4/Wnt) | cell viability (HCT116 [2]) | cell viability (SW480 [3]) | TCF/Wnt firefly luciferase reporter signal (DLD1 [4]; reporter: 7TFP) | TCF/Wnt firefly luciferase reporter signal (DLD1 [4]; reporter: TCF4/Wnt) | TCF/Wnt firefly luciferase reporter signal (HCT116 [5]) | TCF/Wnt firefly luciferase reporter signal (SW480 [6])
NC(=O)Nc1cc(-c2cccc(F)c2)sc1C(=O)N[C@H]1CCCNC1 | 0.645 ± 0.073 | 0.679 ± 0.04 | 0.293 ± 0.12 | 0.838 ± 0.13 | 0.667 ± 0.19 | 0.829 ± 0.15 | 0.436 ± 0.15 | 0.982 ± 0.14
O=C(O)c1ccc(Nc2ncc3c(n2)-c2ccc(Cl)cc2C(c2c(F)cccc2F)=NC3)cc1 | 1.06 ± 0.028 | 0.993 ± 0.067 | 0.982 ± 0.0042 | 1.01 ± 0.055 | 1.1 ± 0.19 | 1.11 ± 0.042 | 1.375 ± 0.0071 | 0.9575 ± 0.00071
COc1cccc(-c2cc(=O)c3ccccc3o2)c1N | 1.24 ± 0.085 | 1.025 ± 0.0071 | 1.19 ± 0.071 | 1 ± 0.023 | 1.71 ± 0.2 | 1.62 ± 0.53 | 1.25 ± 1 | 1.27 ± 0.65
C=CC(=O)N1CCC[C@@H](n2nc(-c3ccc(Oc4ccccc4)cc3)c3c(N)ncnc32)C1 | 1.05 ± 0.077 | 1.115 ± 0.0071 | 1.36 ± 0.085 | 1.16 ± 0.064 | 0.557 ± 0.17 | 0.881 ± 0.35 | 1.33 ± 0.14 | 1.11 ± 0.042
COc1ccc2c(OCc3nnc4ccc(-c5ccccc5)nn34)ccnc2c1 | 1.17 ± 0.05 | 1.06 ± 0.093 | 1.11 ± 0.05 | 0.909 ± 0.028 | 1.29 ± 0.028 | 1.27 ± 0.028 | 1.26 ± 0.035 | 1.16 ± 0.15
CNC(=O)c1cc(Oc2ccc(NC(=O)Nc3ccc(Cl)c(C(F)(F)F)c3)cc2)ccn1 [Sorafenib (Nexavar)] | 1.11 ± 0.028 | 1.04 ± 0.098 | 1.135 ± 0.0071 | 1.04 ± 0.021 | 0.959 ± 0.2 | 0.883 ± 0.081 | 1.06 ± 0.078 | 1.19 ± 0.057
COc1cc2ncnc(Nc3ccc(F)c(Cl)c3)c2cc1OCCCN1CCOCC1 [Gefitinib (Iressa)] | 0.913 ± 0.069 | 0.968 ± 0.021 | 0.961 ± 0.052 | 0.917 ± 0.03 | 1.005 ± 0.0071 | 0.812 ± 0.18 | 0.76 ± 0.24 | 1.02 ± 0.039
O=C(Nc1c[nH]nc1-c1nc2ccc(CN3CCOCC3)cc2[nH]1)NC1CC1 | 0.842 ± 0.038 | 0.817 ± 0.022 | 0.566 ± 0.1 | 1.02 ± 0.14 | 0.865 ± 0.018 | 1.575 ± 0.0071 | 0.189 ± 0.0099 | 0.84 ± 0.052
CNC(=O)c1ccccc1Nc1nc(Nc2ccc(N3CCOCC3)cc2OC)ncc1Cl | 0.8225 ± 0.00071 | 0.933 ± 0.069 | 0.895 ± 0.049 | 1.02 ± 0.073 | 0.638 ± 0.0099 | 0.823 ± 0.17 | 1.22 ± 0.28 | 1.08 ± 0.014
NCC(=O)Nc1ccc(-n2nc(C(F)(F)F)cc2-c2ccc3c(ccc4ccccc43)c2)cc1 | 0.883 ± 0.098 | 0.998 ± 0.14 | 0.833 ± 0.13 | 0.678 ± 0.46 | 1.09 ± 0.085 | 1.31 ± 0.34 | 0.606 ± 0.18 | 1.3 ± 0.057
C[C@@H]1CCN(C(=O)CC#N)C[C@@H]1N(C)c1ncnc2[nH]ccc12 | 1.02 and 1.09 | 1.07 and 1.1 | 1.21 and 1.14 | 0.9 and 0.972 | 1.06 and 1.04 | 0.874 and 0.875 | 1.18 and 1.36 | 0.736 and 0.979
Cc1cnc(NC(=O)Nc2cc(Br)c(C)cc2OC[C@@H]2CNCCO2)cn1 | 0.833 ± 0.16 | 0.983 ± 0.096 | 0.805 ± 0.16 | 1.02 ± 0.089 | 1.06 ± 0.057 | 1.12 ± 0.028 | 0.894 ± 0.35 | 0.938 ± 0.012
C[C@@H](N)[C@H]1CC[C@H](C(=O)Nc2ccncc2)CC1 | 1.03 ± 0.05 | 1.03 ± 0.05 | 1.09 ± 0.021 | 1.045 ± 0.0071 | 1.22 ± 0.092 | 1.32 ± 0.057 | 1.53 ± 0.064 | 1.18 ± 0.057
Cn1cc(-c2ccc3nnc(Sc4ccc5ncccc5c4)n3n2)cn1 | 0.983 ± 0.016 | 0.9215 ± 0.0078 | 1.07 ± 0.05 | 0.862 ± 0.014 | 1.12 ± 0.16 | 1.19 ± 0.042 | 1.41 ± 0.17 | 1.02 ± 0.052
C[C@@H]1CN(CC(=O)Nc2ccc3c(c2)Cc2cccc(-c4cc(=O)cc(N5CCOCC5)o4)c2S3)C[C@H](C)O1 | 0.7975 ± 0.00071 | 0.878 ± 0.043 | 0.957 ± 0.012 | 0.952 ± 0.058 | 1.3 ± 0.092 | 1.32 ± 0.11 | 1.33 ± 0.66 | 1.23 ± 0.071
CN1CCN(CCOc2cc(OC3CCOCC3)c3c(Nc4c(Cl)ccc5c4OCO5)ncnc3c2)CC1 [Saracatinib (AZD0530)] | 0.936 ± 0.048 | 0.874 ± 0.066 | 0.968 ± 0.0042 | 1.03 ± 0.047 | 0.824 ± 0.12 | 0.879 ± 0.036 | 0.799 ± 0.25 | 0.613 ± 0.32
CN(C)Cc1cccc(N=C(c2ccccc2)c2c(O)[nH]c3cc(C(=O)N(C)C)ccc23)c1 | 1.13 ± 0.057 | 0.947 ± 0.0014 | 1.13 ± 0.099 | 1.19 ± 0.035 | 0.966 ± 0.12 | 0.85 ± 0.061 | 1.11 ± 0.16 | 1.11 ± 0.014
Nc1ccc(-c2ccc3ncc4ccc(=O)n(-c5cccc(C(F)(F)F)c5)c4c3c2)cn1 [Torin 2] | 0.949 ± 0.031 | 0.9595 ± 0.005 | 0.681 ± 0.085 | 1.11 ± 0.064 | 0.355 ± 0.027 | 0.523 ± 0.032 | 0.641 ± 0.073 | 0.817 ± 0.0099
